Assay [1] concerns the target Ribosomal protein S6 kinase beta-1 (Homo sapiens) (UniProt P23443). As to conditions: at 1 µM.
The target is the same in assay [2]. As to conditions: at 10 µM.
In assay [3] the target is T1, Serine/threonine-protein kinase NLK (Homo sapiens) (UniProt Q9UBE8).
T1 sequence (whole entry): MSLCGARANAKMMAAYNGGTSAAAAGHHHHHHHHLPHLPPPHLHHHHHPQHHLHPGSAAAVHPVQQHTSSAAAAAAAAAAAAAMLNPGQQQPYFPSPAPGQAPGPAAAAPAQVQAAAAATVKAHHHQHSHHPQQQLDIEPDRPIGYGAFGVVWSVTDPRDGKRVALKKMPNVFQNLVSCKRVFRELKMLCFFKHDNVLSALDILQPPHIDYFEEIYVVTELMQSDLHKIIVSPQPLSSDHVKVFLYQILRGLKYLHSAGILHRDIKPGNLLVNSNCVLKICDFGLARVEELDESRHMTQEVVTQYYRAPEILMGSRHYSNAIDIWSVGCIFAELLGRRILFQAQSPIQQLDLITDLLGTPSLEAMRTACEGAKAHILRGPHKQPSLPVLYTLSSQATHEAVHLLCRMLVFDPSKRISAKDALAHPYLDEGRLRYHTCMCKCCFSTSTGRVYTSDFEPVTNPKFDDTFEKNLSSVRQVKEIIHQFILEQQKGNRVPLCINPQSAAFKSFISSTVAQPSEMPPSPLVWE
As to conditions: at 1 µM.

Assay [4] has as its target T1, Serine/threonine-protein kinase NLK (Homo sapiens). The following applies: at 10 µM.
In assay [5] the target is Serine/threonine-protein kinase PAK 6 (Homo sapiens) (UniProt Q9NQU5). The following applies: at 10 µM.
In assay [6] the target is Activated CDC42 kinase 1 (Homo sapiens) (UniProt Q07912). As to conditions: at 1 µM.
Assay [7] has the same target. As to conditions: at 10 µM.
Assay [8] deals with ALK tyrosine kinase receptor (Homo sapiens) (UniProt Q9UM73). As to conditions: at 1 µM.
The target in assay [9] is PAS domain-containing serine/threonine-protein kinase (Homo sapiens) (UniProt Q96RG2). As to conditions: at 10 µM.
The target in assay [10] is Serine/threonine-protein kinase PAK 5 (Homo sapiens) (UniProt Q9P286). The following applies: at 1 µM.
Assay [11] has the same target. The following applies: at 10 µM.
The target of assay [12] is Serine/threonine-protein kinase PAK 6 (Homo sapiens) (UniProt Q9NQU5). As to conditions: at 1 µM.
Assay [13] addresses Serine/threonine-protein kinase Nek7 (Homo sapiens) (UniProt Q8TDX7). The following applies: at 1 µM.
Assay [14] deals with Serine/threonine-protein kinase PAK 4 (Homo sapiens) (UniProt O96013). The following applies: at 10 µM.
Assay [15] deals with Serine/threonine-protein kinase PAK 2 (Homo sapiens) (UniProt Q13177). The following applies: at 1 µM.
The target is the same in assay [16]. As to conditions: at 10 µM.
The target of assay [17] is Serine/threonine-protein kinase Nek7 (Homo sapiens) (UniProt Q8TDX7). The following applies: at 10 µM.
For assay [18], the target named is Serine/threonine-protein kinase PAK 4 (Homo sapiens) (UniProt O96013). The following applies: at 1 µM.
Assay [19] concerns the target Serine/threonine-protein kinase Nek6 (Homo sapiens) (UniProt Q9HC98). As to conditions: at 1 µM.
Assay [20] has the same target. The following applies: at 10 µM.

Sequence of Serine/threonine-protein kinase PAK 6 (Homo sapiens) (Q9NQU5 whole entry, looked up): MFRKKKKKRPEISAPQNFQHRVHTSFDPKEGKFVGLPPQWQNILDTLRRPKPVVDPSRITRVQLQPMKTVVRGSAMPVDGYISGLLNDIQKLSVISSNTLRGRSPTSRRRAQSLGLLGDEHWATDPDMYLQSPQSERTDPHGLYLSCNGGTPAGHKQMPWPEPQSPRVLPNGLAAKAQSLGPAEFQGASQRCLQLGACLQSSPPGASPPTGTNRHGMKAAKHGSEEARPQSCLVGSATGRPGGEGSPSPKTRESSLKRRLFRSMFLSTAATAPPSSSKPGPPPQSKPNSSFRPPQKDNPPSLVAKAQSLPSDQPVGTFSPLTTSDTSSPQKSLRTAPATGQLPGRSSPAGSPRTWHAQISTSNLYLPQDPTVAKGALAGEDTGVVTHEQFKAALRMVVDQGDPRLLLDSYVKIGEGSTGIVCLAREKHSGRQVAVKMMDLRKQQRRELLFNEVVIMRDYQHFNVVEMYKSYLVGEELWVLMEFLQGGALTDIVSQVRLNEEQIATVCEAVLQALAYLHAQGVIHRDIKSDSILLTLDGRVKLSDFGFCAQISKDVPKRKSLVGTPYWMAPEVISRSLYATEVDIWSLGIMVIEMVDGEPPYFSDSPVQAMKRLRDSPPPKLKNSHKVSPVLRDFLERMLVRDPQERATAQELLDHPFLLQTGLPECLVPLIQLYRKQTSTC
Sequence of ALK tyrosine kinase receptor (Homo sapiens) (Q9UM73 19-1620 limits assumed): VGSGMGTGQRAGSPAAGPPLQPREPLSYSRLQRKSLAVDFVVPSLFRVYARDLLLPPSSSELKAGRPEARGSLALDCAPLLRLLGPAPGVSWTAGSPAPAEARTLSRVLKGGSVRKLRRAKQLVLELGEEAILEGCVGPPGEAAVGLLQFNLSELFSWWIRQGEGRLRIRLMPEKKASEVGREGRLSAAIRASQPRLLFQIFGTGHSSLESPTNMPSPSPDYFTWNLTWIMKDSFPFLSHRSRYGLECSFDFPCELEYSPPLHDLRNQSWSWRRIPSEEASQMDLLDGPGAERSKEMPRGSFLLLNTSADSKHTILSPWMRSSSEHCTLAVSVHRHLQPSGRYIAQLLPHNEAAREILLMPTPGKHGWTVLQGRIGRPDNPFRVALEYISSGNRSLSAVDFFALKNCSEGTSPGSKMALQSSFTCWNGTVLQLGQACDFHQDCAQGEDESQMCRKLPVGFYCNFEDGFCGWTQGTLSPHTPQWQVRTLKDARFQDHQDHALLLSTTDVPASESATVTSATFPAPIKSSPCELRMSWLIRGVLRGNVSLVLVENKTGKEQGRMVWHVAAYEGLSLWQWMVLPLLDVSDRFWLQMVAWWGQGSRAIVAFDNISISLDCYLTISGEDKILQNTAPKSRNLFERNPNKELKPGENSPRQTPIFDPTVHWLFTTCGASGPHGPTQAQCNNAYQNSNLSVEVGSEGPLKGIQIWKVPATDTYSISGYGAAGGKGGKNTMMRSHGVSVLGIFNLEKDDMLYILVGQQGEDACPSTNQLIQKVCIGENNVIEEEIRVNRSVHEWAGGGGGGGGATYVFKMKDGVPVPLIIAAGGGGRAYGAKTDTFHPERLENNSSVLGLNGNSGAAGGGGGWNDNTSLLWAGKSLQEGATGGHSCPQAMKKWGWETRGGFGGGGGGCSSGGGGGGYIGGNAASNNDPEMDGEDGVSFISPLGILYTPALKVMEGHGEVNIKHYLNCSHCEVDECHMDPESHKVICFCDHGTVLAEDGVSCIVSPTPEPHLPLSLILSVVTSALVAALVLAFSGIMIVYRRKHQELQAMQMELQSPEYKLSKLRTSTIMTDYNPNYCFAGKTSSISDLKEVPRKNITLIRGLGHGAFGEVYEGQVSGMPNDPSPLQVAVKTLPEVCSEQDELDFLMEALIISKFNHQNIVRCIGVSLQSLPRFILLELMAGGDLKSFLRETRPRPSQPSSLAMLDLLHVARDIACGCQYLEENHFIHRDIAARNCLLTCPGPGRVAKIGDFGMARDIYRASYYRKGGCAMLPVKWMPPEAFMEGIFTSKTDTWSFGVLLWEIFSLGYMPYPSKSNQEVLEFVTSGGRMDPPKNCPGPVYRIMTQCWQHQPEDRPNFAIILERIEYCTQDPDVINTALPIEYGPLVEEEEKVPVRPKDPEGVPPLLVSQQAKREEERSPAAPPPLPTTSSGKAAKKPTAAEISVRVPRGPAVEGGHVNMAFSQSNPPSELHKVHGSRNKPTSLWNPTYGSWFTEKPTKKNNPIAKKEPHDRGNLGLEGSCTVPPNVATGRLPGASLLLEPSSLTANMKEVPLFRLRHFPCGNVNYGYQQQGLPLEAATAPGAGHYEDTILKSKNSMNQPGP
Sequence of Serine/threonine-protein kinase Nek6 (Homo sapiens) (Q9HC98 whole entry): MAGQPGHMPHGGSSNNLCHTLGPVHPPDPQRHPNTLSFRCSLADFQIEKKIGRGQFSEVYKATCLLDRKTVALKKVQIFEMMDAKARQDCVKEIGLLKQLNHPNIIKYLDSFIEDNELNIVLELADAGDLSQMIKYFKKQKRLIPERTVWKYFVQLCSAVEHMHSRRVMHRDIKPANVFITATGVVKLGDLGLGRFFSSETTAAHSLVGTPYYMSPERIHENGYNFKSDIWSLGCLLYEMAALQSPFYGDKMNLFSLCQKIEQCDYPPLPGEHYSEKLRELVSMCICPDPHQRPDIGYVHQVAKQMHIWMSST
Sequence of Serine/threonine-protein kinase PAK 2 (Homo sapiens) (Q13177 whole entry): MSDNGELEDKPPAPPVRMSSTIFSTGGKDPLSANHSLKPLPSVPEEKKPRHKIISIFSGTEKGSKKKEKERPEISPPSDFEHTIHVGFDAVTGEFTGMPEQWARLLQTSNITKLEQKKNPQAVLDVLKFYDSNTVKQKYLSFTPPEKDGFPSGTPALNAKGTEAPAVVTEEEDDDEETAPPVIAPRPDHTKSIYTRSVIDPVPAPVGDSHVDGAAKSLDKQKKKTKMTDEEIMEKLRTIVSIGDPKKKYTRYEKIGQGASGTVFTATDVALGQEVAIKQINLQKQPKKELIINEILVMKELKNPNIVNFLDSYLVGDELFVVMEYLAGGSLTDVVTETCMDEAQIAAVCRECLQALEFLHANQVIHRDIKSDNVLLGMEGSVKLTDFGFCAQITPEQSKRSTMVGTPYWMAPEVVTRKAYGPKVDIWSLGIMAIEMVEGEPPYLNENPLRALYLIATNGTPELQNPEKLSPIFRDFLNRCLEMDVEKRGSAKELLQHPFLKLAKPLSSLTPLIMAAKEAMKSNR
Sequence of PAS domain-containing serine/threonine-protein kinase (Homo sapiens) (Q96RG2 whole entry, the tested form may be a part): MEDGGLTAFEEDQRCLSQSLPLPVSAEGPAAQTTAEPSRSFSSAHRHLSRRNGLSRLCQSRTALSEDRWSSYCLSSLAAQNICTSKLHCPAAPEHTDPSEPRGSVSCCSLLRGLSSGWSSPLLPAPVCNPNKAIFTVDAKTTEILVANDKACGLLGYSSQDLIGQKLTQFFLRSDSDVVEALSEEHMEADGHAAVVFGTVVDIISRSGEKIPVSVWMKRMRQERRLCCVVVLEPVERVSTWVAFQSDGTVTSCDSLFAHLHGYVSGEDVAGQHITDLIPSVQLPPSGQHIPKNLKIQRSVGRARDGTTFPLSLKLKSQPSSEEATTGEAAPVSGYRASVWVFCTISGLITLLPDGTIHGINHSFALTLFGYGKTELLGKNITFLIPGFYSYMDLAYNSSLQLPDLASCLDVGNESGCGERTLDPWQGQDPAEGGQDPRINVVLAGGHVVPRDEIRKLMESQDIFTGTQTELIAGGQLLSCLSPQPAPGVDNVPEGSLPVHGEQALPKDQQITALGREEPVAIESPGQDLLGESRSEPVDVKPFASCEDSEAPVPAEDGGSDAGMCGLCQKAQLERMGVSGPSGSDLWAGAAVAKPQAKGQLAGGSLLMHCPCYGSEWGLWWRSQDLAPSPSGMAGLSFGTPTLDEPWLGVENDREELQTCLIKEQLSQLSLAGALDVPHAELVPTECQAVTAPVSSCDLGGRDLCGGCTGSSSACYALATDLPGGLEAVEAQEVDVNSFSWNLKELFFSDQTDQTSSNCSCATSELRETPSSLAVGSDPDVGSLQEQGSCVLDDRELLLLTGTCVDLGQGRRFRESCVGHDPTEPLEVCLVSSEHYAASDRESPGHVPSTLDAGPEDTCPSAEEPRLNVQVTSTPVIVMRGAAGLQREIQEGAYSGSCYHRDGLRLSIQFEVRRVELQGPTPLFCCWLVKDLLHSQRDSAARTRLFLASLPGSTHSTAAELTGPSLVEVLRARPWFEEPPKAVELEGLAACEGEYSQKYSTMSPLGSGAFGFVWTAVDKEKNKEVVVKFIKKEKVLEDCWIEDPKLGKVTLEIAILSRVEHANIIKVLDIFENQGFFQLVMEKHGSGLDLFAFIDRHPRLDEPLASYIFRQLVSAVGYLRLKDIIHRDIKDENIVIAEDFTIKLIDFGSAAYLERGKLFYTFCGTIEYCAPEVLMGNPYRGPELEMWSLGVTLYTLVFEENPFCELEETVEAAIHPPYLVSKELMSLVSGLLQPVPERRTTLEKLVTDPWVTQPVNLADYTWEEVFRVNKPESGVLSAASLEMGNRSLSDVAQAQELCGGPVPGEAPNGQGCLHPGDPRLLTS
Sequence of Ribosomal protein S6 kinase beta-1 (Homo sapiens) (P23443 whole entry, looked up): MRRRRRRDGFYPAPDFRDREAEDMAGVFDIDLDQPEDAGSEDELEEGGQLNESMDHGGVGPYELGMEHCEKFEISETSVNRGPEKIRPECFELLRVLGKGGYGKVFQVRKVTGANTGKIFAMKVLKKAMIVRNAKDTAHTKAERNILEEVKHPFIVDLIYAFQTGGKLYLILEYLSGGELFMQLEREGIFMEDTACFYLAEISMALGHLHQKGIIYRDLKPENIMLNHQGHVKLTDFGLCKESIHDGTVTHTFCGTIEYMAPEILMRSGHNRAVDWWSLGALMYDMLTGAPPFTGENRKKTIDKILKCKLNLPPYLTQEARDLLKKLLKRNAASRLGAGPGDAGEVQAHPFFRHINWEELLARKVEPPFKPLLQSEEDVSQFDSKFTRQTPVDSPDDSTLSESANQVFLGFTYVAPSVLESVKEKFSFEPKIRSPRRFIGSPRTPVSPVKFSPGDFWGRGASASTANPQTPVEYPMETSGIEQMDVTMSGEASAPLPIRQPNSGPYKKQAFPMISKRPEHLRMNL

As to `CC(C)(C)c1nc2c3ccc(F)cc3c3c(=O)[nH]ccc3c2[nH]1`, the residual activity was determined as 47% in assay [1]; 44% in [2]; 34% in assay [3]; 19% in assay [4]; 68% in assay [5]; 10% in assay [6]. The residual activity in assay [7] stood at 0%; in assay [8], 30%.

Turning to `O=C(Nc1nc2ccccc2n1CCN1CCOCC1)c1cccc([N+](=O)[O-])c1`, the residual activity turned out to be 84% in assay [9], 81% in [6], 55% in assay [7] and 70% in assay [8].

Take `CC(C)[C@H](CO)Nc1nc(Nc2cc(N)cc(Cl)c2)c2ncn(C(C)C)c2n1`: the residual activity came to 86% in assay [1]; 39% in [2]; 57% in assay [10]; 12% in [11]; 26% in [12]; 5% in assay [5]. Besides, the results for the residual activity in assay [6] and in [7] were 29% and 9%, respectively.

With `Nc1nccc(-c2c(-c3ccc(F)cc3)ncn2C2CCNCC2)n1`, the residual activity worked out at 74% in assay [1]; 49% in [2]; 34% in [3]; 9% in assay [4]; 39% in assay [7].

For `Cc1cc(C)c(/C=C2\C(=O)Nc3ccccc32)[nH]1`, the residual activity in assay [13] was 101% (inactive); in assay [14], 69%; in [5], 62%; in assay [6], 52%; in assay [7], 18%; in assay [8] it was 37%.

As for `O=C1NC(=O)C(c2cn(CCCn3ccnc3)c3ccccc23)=C1Nc1ccccc1`, the residual activity was 23% in [1]; 6% in assay [2]; 107% in [15]; 67% in assay [16]; 75% in assay [14]; 45% in assay [6]. In addition, the residual activity in [7] came to 11%; in assay [8], 74%.

Turning to `O=C1C(Cl)=C(N2C(=O)CCC2=O)C(=O)c2ccccc21`, the residual activity in assay [2] was 67%; in [17], 96% (inactive); in assay [3], 95%; in assay [4] it was 88%; in [15] it was 101%; in [16], 98%. Besides, the residual activity in assay [18] was determined as 95%; in assay [14], 96%; in [10], 99%; in [11], 84%; in [5], 93%; in [9] it was 122%. For the same compound, the residual activity stood at 78% in [6], 69% in [7] and 65% in assay [8].

Take `O=S(=O)(NCCNC/C=C/c1ccc(Br)cc1)c1cccc2cnccc12`: the residual activity in assay [1] is 13%; in assay [2], 5%; in [5], 55%; in assay [9], 81%; in assay [6], 77%; in assay [7], 43%.

On to `CCOc1nc(NC(=O)Cc2cc(OC)ccc2OC)cc(N)c1C#N`, for which the residual activity in assay [1] was determined as 140%; in assay [2], 100%; in assay [12] it was 100%; in [5] it was 77%; in assay [6] it was 73%; in [7], 58%. For the same compound, the residual activity in assay [8] worked out at 81%.

For the compound `CN([C@@H](Cc1ccc(OS(=O)(=O)c2cccc3cnccc23)cc1)C(=O)N1CCN(c2ccccc2)CC1)S(=O)(=O)c1cccc2cnccc12`, the residual activity in [3] came to 100%; in assay [4] it was 99%; in [16] it was 98%; in [10], 115%; in assay [11], 72%; in assay [12], 84%. Also, the residual activity in [5] came to 50%; in assay [9], 79%; in assay [6], 100%; in [8] it was 74%.

As for `COc1ccc(-c2cnc3c(-c4ccsc4)cnn3c2)cc1`, the residual activity came out at 72% in assay [1]; 66% in assay [2]; 99% in [18]; 94% in [14]; 94% in assay [10]; 94% in assay [9]. In addition, the residual activity in [6] worked out at 71%; in [7], 68%.

With `O=c1cc(N2CCOCC2)oc2c(-c3ccccc3)cccc12`, the residual activity in [2] stood at 63%; in [4], 72%; in assay [5] it was 77%; in assay [9], 59%; in assay [6], 76%; in assay [7] it was 58%. Further, the residual activity in assay [8] was found to be 73%.

For `COc1ccc(CNC(=O)Nc2ncc([N+](=O)[O-])s2)cc1`, the residual activity is 114% (inactive) in [19]; 103% in assay [20]; 110% in assay [9]; 77% in [6]; 55% in [7]; 70% in assay [8].

As for `CSc1nc(-c2ccc(F)cc2)c(-c2ccnc(NC(C)c3ccccc3)c2)[nH]1` (configuration not stated), the residual activity in assay [3] was 69%; in assay [4], 14%; in assay [15], 100%; in assay [16], 87%; in [14], 92%; in assay [10], 102%. For the same compound, the residual activity in assay [11] was found to be 83%; in [12], 96%; in [5], 81%; in assay [9] it was 64%; in [6], 90%; in assay [7] it was 50%. For the same compound, the residual activity in assay [8] turned out to be 82%.

As for `CN(C)S(=O)(=O)c1ccc2c(c1)/C(=C/c1cc3c([nH]1)CCCC3)C(=O)N2`, the residual activity was 115% (inactive) in assay [19]; 114% in assay [20]; 111% (inactive) in assay [13]; 91% in assay [3]; 93% in assay [4]; 74% in assay [18]. Also, the residual activity in assay [14] was found to be 69%; in assay [12] it was 76%; in assay [5], 50%; in [6], 13%; in assay [7] it was 8%; in assay [8] it was 44%.

For the compound `NCCNc1ncc(C(N)=O)c(Nc2cccc(C(F)(F)F)c2)n1`, the residual activity in [20] was 111%; in assay [3] it was 106%; in assay [4], 81%; in assay [18], 49%; in assay [14], 9%; in [10], 48%. Further, the residual activity in assay [11] is 9%; in assay [12], 63%; in assay [5], 18%; in assay [9] it was 40%; in assay [6], 70%; in assay [7] it was 16%.

On to `NC(=O)c1ccc(-c2nc(-c3ccc4c(c3)OCCO4)c(-c3ccccn3)[nH]2)cc1`, for which the residual activity in assay [1] stood at 74%; in [2], 86%; in assay [18], 99%; in assay [14], 98%; in assay [6], 79%; in assay [7], 68%. In assay [8], the residual activity was found to be 74%.

(Values after ChEMBL document CHEMBL2218924, “A broad activity screen in support of a chemogenomic map for kinase signalling research and drug discovery” (Biochem J, 2013).)
